High-throughput results deposited in PubChem BioAssay by National Center for Advancing Translational Sciences (NCATS).
L3MBTL1 block: qHTS Assay for the Inhibitors of L3MBTL1; actives 0.66% (n = 230,000); AlphaScreen L3MBTL1–H3K9me1 peptide binding; Potency, µM (series often up to 57.1 µM), usual class: inhibitors; Lethal(3)malignant brain tumor-like protein 1 (Homo sapiens), Q9Y468; further: nearly all actives have a fitted effect of over 60% in size
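Read-out is AlphaScreen signal from streptavidin donor and nickel chelate acceptor beads (10 ug/mL final each) bridging L3MBTL1 (50 nM) and biotinylated K9-monomethylated H3(1-15) peptide (75 nM), after 30 min compound exposure at room temperature.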
WRN helicase inh: qHTS for Inhibitors of WRN Helicase | Bifunctional 3'-5' exonuclease/ATP-dependent helicase WRN (Homo sapiens), Q14191 | WRN helicase unwinding, fluorescent forked duplex, kinetic | Potency, µM (doses to about 114 µM), usual class: inhibitors | actives 0.46% (n = 360,000) | AID 651768, 2012; further: nearly all actives have a fitted effect of over 55% in size
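Primary qHTS, 1536-well format. 20 nM WRN + compound, 15 min RT; start with 100 nM forked fluorophore/quencher duplex, 2 mM ATP (final); kinetic read ex 525/em 598 nm.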
Pol eta inh: qHTS for Inhibitors of Polymerase Eta; actives 1.2% (n = 390,000); recombinant Pol eta, fluorescent DNA replication assay; Potency, µM (series often up to 114 µM), most hits filed as inhibitors; DNA polymerase eta (Homo sapiens), Q9Y253
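Fluorescent replication assay: 50 nM final substrate added after a 15 min room-temperature compound preincubation with 10 nM enzyme. Signal taken at 0 min and again at 10 min.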
Pol beta inh: qHTS Assay for Inhibitors of DNA Polymerase Beta | P06746 | Pol beta primer extension/strand displacement, fluorescence kinetic | Potency, µM (doses to about 114 µM), hits mostly inhibitors | actives 1.3% (n = 340,000) | AID 485314, 2010
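Enzyme-only controls used 10 nM Pol beta; buffer lacking enzyme served as negative control. Compound preincubated 15 min, then 50 nM substrate added; 0 and 10 min reads at room temperature.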
Pol kappa inh: qHTS for Inhibitors of Polymerase Kappa; purified Pol kappa, fluorescent DNA synthesis assay, 10 min; DNA polymerase kappa (Homo sapiens), Q9UBT6; Potency, µM (top dose mostly 107 µM), most hits filed as inhibitors; actives 0.53% (n = 400,000)
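Kinetic fluorescence screen: compound preincubated 15 min RT with 10 nM enzyme; 50 nM substrate (final) initiates; reads at 0/10 min.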
POLI inh: qHTS for Inhibitors of Polymerase Iota; Pol iota fluorescent replication assay, 10 min; AID 588590, 2011; DNA polymerase iota (Homo sapiens), Q9UNA4; Potency, µM (doses to about 115 µM), most hits filed as inhibitors; actives 1% (n = 390,000)
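Pol iota at 10 nM preincubated 15 min with compounds at room temperature; reaction started with fluorescent substrate, 50 nM final. Fluorescence read kinetically at 0 and 10 min; buffer-only wells as negative control.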
Each line names hits and unclear results; the compound was inactive in the other large screens. A selection: hits, their analogues and other compounds. The true share with any hit is near 2.5%. The call rests on the fitted dose curve; in most records, active means well fitted curve in the direction sought with a large enough effect; inconclusive means small, poorly fitted or top-dose-only effect, or another doubt; inactive means no such curve, though single readings can be large; an effect the other way counts as inactive or inconclusive.

CN1OC2C(=O)N(c3ccccc3)C(=O)C2C1c1ccc(F)cc1 (stereo not drawn)	none
COc1ccccc1C(C)NCC(=O)NC(=O)NCc1ccco1 (stereo not drawn)	Pol eta inh inconclusive, POLI inh 50µM (no result: Pol beta inh)
O=C(c1ccccc1Cl)N1CCC(n2cccc2)CC1	none
CCOc1cc(N2CCOCC2)c(OCC)cc1NS(=O)(=O)c1ccc(Cl)s1	L3MBTL1 block inconclusive, POLI inh 28µM
O=C1/C(=C/c2ccco2)SC(=S)N1CCC(=O)N1CCCCC1CCO (stereo not drawn)	WRN helicase inh 56µM, Pol eta inh 22µM, Pol beta inh inconclusive (no result: L3MBTL1 block)
Cc1ccc2nc(CN3CCN(S(=O)(=O)c4ccc(F)cc4)CC3)oc2c1	none (no result: L3MBTL1 block, WRN helicase inh)
CC(C)OCCCNC(=S)NNC(=O)C(c1ccccc1)c1ccccc1	none
O=C(Nc1nnc(C2CC2)s1)C1Cc2ccccc2CN1C(=O)c1ccco1 (stereo not drawn)	L3MBTL1 block inconclusive, Pol eta inh inconclusive, Pol beta inh 7.9µM, POLI inh 28µM
CC1SC(c2ccc(Cl)cc2)NC1=O (stereo not drawn)	none
Cn1c(NCCCCO)nc2c1c(=O)n(Cc1ccc(Cl)cc1)c(=O)n2C	none (no result: L3MBTL1 block, WRN helicase inh)
O=C(O)CN(CC(=O)O)Cc1cc2c(-c3ccccc3C(=O)O)c3cc(CN(CC(=O)O)CC(=O)O)c(=O)cc-3oc2cc1O	Pol kappa inh 7.1µM (no result: L3MBTL1 block, WRN helicase inh, Pol eta inh, Pol beta inh, POLI inh)
COC(=O)c1ccc(NC(=O)CCc2nnc3ccc(NCc4ccco4)nn23)cc1	Pol eta inh inconclusive, Pol beta inh inconclusive, Pol kappa inh inconclusive, POLI inh 35µM (no result: L3MBTL1 block)
CCOc1ccccc1NC(=O)NC1CCCc2ccccc21 (stereo not drawn)	none (no result: L3MBTL1 block)
Cc1nnc(NC(=O)c2cc(-c3ccco3)nc3ccccc23)s1	L3MBTL1 block 6.3µM (no result: WRN helicase inh, Pol eta inh, Pol beta inh, Pol kappa inh, POLI inh)
CC(C)c1ccc(OCc2ccc(C(=O)N(C)C)o2)cc1	none (no result: L3MBTL1 block)
CCOc1cc(C2C(C#N)=C(N)Oc3n[nH]c(-c4ccccc4)c32)ccc1O (stereo not drawn)	POLI inh 25µM
COc1ccccc1CNC(=O)c1ccc(CN2CC(=O)N3CCCCC3C2=O)cc1 (stereo not drawn)	none (no result: L3MBTL1 block, WRN helicase inh)
CC1CCCCC1NC(=O)CSc1nc2ccccc2[nH]1 (stereo not drawn)	none (no result: L3MBTL1 block)
O=C(Nc1nc2ccccc2s1)c1cc(-c2ccco2)nc2ccccc12	WRN helicase inh 50µM, Pol eta inh inconclusive, POLI inh inconclusive
CN(C)S(=O)(=O)c1cccc(NC(=O)C2Cc3ccccc3CN2C(=O)c2ccco2)c1 (stereo not drawn)	Pol eta inh inconclusive, Pol beta inh inconclusive, POLI inh 35µM (no result: L3MBTL1 block)
O=C(CCC1CCCN(C(=O)c2ccc3[nH]ccc3c2)C1)N1CCN(c2ccccn2)CC1 (stereo not drawn)	none
COc1ccc(CNC(=O)COC(=O)c2cc(-c3ccco3)nc3ccccc23)cc1	Pol beta inh 7.1µM (no result: L3MBTL1 block, WRN helicase inh, Pol eta inh, Pol kappa inh, POLI inh)
O=C(O)CSc1ncccc1C(=O)O	none
COc1cc(/C=N/NC(=O)c2ccccn2)ccc1OC(=O)c1cccs1	none (no result: L3MBTL1 block)
O=C(NNc1cc(Br)c(O)c(Br)c1)c1ccccc1	Pol kappa inh inconclusive, POLI inh 22.4µM (no result: L3MBTL1 block)
O=C1C2C3C=CC(C3)C2C(=O)N1/N=C/c1ccc(-c2ccccc2[N+](=O)[O-])o1 (stereo not drawn)	none
Cc1ccc(-n2nnnc2SCC(=O)NNC(=O)c2ccc([N+](=O)[O-])cc2)cc1	Pol eta inh inconclusive, Pol beta inh 5.6µM, Pol kappa inh inconclusive, POLI inh inconclusive
